Assay results published in PubChem BioAssay AID1259416 (Broad Institute, 2018).
Screen size: about 69,000 compounds; about 2,600 (3.8%) were called active. The sample as a whole holds a higher share of actives than the screen did. Values without a mark were called inactive. Cut-off read from the data, not from the text of the source: active = activity change below about -70% (passing the limit was not always enough); inconclusive = no clear call, values can overlap the other calls.

Assay: T. gondii growth inhibition with IFN-gamma, primary screen, cell-based (AID 1259416);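 note: host cells are HeLa cells infected with Toxoplasma gondii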
Conditions: Toxoplasma gondii growth in IFN-gamma-treated host cells; hits give low values; concentration not given here

With `c1ccc2ncc(-c3ccncn3)cc2c1` as the compound, how does the activity change, negative = inhibition read?
The activity change, negative = inhibition was 1.85%.

For `CN(C)c1ncccc1CNC(=O)c1cnc2c(c1)nnn2C`, which activity change, negative = inhibition is on record?
Its activity change, negative = inhibition is 2.4%.

For `c1ccc(N2CCN(N=C3c4ccccc4-c4ccccc43)CC2)nc1`, which activity change, negative = inhibition is on record?
Its activity change, negative = inhibition is -103% (active).

For `Cc1cc(C)cc(NC(=O)N2CCC3(CC2)Nc2ccccc2-n2cccc23)c1`, which activity change, negative = inhibition is on record?
Its activity change, negative = inhibition is 295%.

Which activity change, negative = inhibition does the source give for `Cc1cccc(Cl)c1NC(=O)N1CCN(CC(C)C)C(=O)C1C` (stereo not given) here?
The activity change, negative = inhibition was -2.03%.

For `O=C(Nc1cccc(N2CCCCS2(=O)=O)c1)c1ccc(-n2cccn2)nc1`, which activity change, negative = inhibition is on record?
Its activity change, negative = inhibition is 6.32%.

With `C=Cc1cccc(CN2CCC3(CCCN(C(=O)CCOC)C3)C2)c1` (stereo not given) as the compound, how does the activity change, negative = inhibition read?
Its activity change, negative = inhibition is -2.67%.

Which activity change, negative = inhibition does the source give for `CC(=O)N1CCC(C(=O)NCc2ccccc2)(N(C(=O)c2ccc(C)cc2)c2ccc(F)c(F)c2)CC1` here?
Its activity change, negative = inhibition is -32.1%.

Which activity change, negative = inhibition does the source give for `COc1ccccc1NC(=O)c1nnn(Cc2nc(-c3ccc(C)cc3)oc2C)c1C` here?
Its activity change, negative = inhibition is -82.9% (active).

Which activity change, negative = inhibition does the source give for `Cc1c(C(=O)N2CCC3(CC2)CC(O)(c2nccs2)CO3)oc2ccccc12` (stereo not given) here?
The activity change, negative = inhibition was -14.2%.

With `Cc1nc(C)c(S(=O)(=O)NC(CCN2CCOCC2)c2ccccc2)s1` (stereo not given) as the compound, how does the activity change, negative = inhibition read?
Its activity change, negative = inhibition is 12.7%.

With `CC[C@H]1CN(C(=O)CCc2cnccn2)CC[C@@]1(C)O` as the compound, how does the activity change, negative = inhibition read?
Its activity change, negative = inhibition is -44.1%.

With `CC(C)(C)c1nc(-c2cccc(NS(=O)(=O)c3c(F)cccc3F)c2F)c(-c2ccnc(N)n2)s1` as the compound, how does the activity change, negative = inhibition read?
The activity change, negative = inhibition was -83.7% (active).

Which activity change, negative = inhibition does the source give for `Cc1ccc2oc(CN(CCCO)Cc3sccc3C)c(C)c2c1` here?
Its activity change, negative = inhibition is -33.4%.

For `CC(=O)NCCc1csc(C2CCN(C(=O)NCc3ccc(F)cc3)CC2)n1`, which activity change, negative = inhibition is on record?
Its activity change, negative = inhibition is -3.56%.

Which activity change, negative = inhibition does the source give for `O=C(CC1CC1)N1CC[C@@H]2[C@H](CO)Nc3ccc(-c4ccc(F)cc4)cc3[C@@H]21` here?
Its activity change, negative = inhibition is -30.6%.

With `CNS(=O)(=O)c1ccc([C@@H]2C[C@H](NC(C)=O)C[C@H](CC(C)C)O2)cc1` as the compound, how does the activity change, negative = inhibition read?
Its activity change, negative = inhibition is -22.6%.

For `Cc1cccc(-c2[nH]n3c(=O)cc(C(C)n4cnc5ccccc5c4=O)nc3c2C)c1` (stereo not given), which activity change, negative = inhibition is on record?
The activity change, negative = inhibition was -29.3%.

Which activity change, negative = inhibition does the source give for `CCC(C)N(Cc1ccncc1)C(=O)Cc1nc(C)sc1C` (stereo not given) here?
Its activity change, negative = inhibition is 46%.

For `Cc1ccc2c(c1)C1CN(C)CCC1N2S(=O)(=O)c1ccc(Oc2ccc([N+](=O)[O-])cc2)cc1` (stereo not given), which activity change, negative = inhibition is on record?
Its activity change, negative = inhibition is -88.8% (active).

With `Cn1nc(C2CCN(c3cnccn3)CC2)n(-c2ccccc2)c1=O` as the compound, how does the activity change, negative = inhibition read?
The activity change, negative = inhibition was 2.02%.

With `O=C(Nc1ccccc1N1CCOCC1)NC1CCN(C(=O)OCc2ccccc2)CC1` as the compound, how does the activity change, negative = inhibition read?
Its activity change, negative = inhibition is -86.9% (active).

For `O=S(=O)(c1ccccc1)N1CC2CN(Cc3ccc(O)cc3)CC2C1` (stereo not given), which activity change, negative = inhibition is on record?
The activity change, negative = inhibition was -5.71%.

With `CC(C)CN1CCS(=O)(=O)[C@H]2CCN(S(=O)(=O)N(C)C)CC[C@@H]21` as the compound, how does the activity change, negative = inhibition read?
Its activity change, negative = inhibition is -5.98%.

Which activity change, negative = inhibition does the source give for `CC(C)(O)c1cn(C2CCN(C(=O)CCc3ccncc3)CC2)nn1` here?
The activity change, negative = inhibition was 5.1%.

Which activity change, negative = inhibition does the source give for `CCC(=O)N1Cc2cc(C(=O)NCc3cccc(F)c3)nc(-c3cccc(C4=CCCC4)c3)c2[C@H]1CCO` here?
Its activity change, negative = inhibition is -51.7%.

With `Cc1ccc2oc(=O)n(CCC(=O)N3[C@@H]4CC[C@H]3CNC(=O)C4)c2c1` as the compound, how does the activity change, negative = inhibition read?
The activity change, negative = inhibition was -11.3%.

Which activity change, negative = inhibition does the source give for `CN1C(=O)CCc2cc(C(=O)NCc3cccc(Cl)c3)ccc21` here?
The activity change, negative = inhibition was -50%.

With `O=C(COc1ccc(C(=O)c2ccccc2)cc1)NC1CCN(Cc2ccccc2)CC1` as the compound, how does the activity change, negative = inhibition read?
The activity change, negative = inhibition was 25.7%.

With `C[C@@H]1CCCCO[C@H](CN(C)C(=O)Nc2ccccc2)[C@H](C)CN([C@H](C)CO)C(=O)c2cc(NC(=O)Nc3ccccc3)ccc2O1` as the compound, how does the activity change, negative = inhibition read?
The activity change, negative = inhibition was 72.5%.

For `Cc1cc(C)cc(NC(=O)CN2C(=O)CCc3cc(S(=O)(=O)N4CCOCC4)ccc32)c1`, which activity change, negative = inhibition is on record?
The activity change, negative = inhibition was 24.4%.

Which activity change, negative = inhibition does the source give for `CCOc1cccc(CC(=O)N2CCc3c([nH]c4ccccc34)C2c2ccc(OC)cc2)c1OCC` (stereo not given) here?
Its activity change, negative = inhibition is 213%.

Which activity change, negative = inhibition does the source give for `CC1=C(C(=O)NCCCN2CC(C)CC(C)C2)C2(CCN(Cc3ccccc3)CC2)OC1=O` (stereo not given) here?
The activity change, negative = inhibition was -65.1%.

For `COc1ccc(S(=O)(=O)N2CCOCC2)cc1NC(=O)COc1ccccc1`, which activity change, negative = inhibition is on record?
The activity change, negative = inhibition was -52.6%.

For `C[C@@H]1COCCN1c1cc(C2(S(C)(=O)=O)CC2)nc(-c2cccc3[nH]ccc23)n1`, which activity change, negative = inhibition is on record?
Its activity change, negative = inhibition is -82.8% (active).

With `O=C(Nc1nc(-c2ccc(Br)cc2)cs1)c1c(O)c2ccccc2[nH]c1=O` as the compound, how does the activity change, negative = inhibition read?
The activity change, negative = inhibition was 8.75%.

With `Cc1nc(SCC(=O)Nc2cccc(C(F)(F)F)c2)oc1C` as the compound, how does the activity change, negative = inhibition read?
The activity change, negative = inhibition was 21%.

With `Cc1cc(C)cc(C(=O)Nc2ccc(-c3nc(Cn4cc(C)cn4)c(C)o3)cc2)c1` as the compound, how does the activity change, negative = inhibition read?
The activity change, negative = inhibition was 2.92%.

For `COc1ccc(OC)c(CNC(=O)Cn2ncc3c(N4CCCC4)ncnc32)c1`, which activity change, negative = inhibition is on record?
The activity change, negative = inhibition was 7.89%.

For `O=C1NCC(CN2CCOc3c(O)cc(-c4csc5ccccc45)cc3C2)O1` (stereo not given), which activity change, negative = inhibition is on record?
Its activity change, negative = inhibition is -76.2% (active).

Which activity change, negative = inhibition does the source give for `c1ccc(N2CCC3(COCCN(c4ncccn4)C3)C2)nc1` (stereo not given) here?
The activity change, negative = inhibition was -3.03%.

For `CCOC(=O)CCSc1nnc(CNc2cccc(Cl)c2)n1CCc1ccccc1`, which activity change, negative = inhibition is on record?
Its activity change, negative = inhibition is 19.4%.

With `CCc1ccc(NC(=O)c2c(O)c3cccnc3n(-c3ccccc3)c2=O)cc1` as the compound, how does the activity change, negative = inhibition read?
Its activity change, negative = inhibition is 86%.

Which activity change, negative = inhibition does the source give for `COCC1c2nnn(CC3CC3)c2CCN1C(=O)N(C)C` (stereo not given) here?
Its activity change, negative = inhibition is -2.44%.

For `O=C1c2ccc(Nc3ccc(F)cc3F)cc2CCc2ccc(OC[C@H](O)CO)cc21`, which activity change, negative = inhibition is on record?
Its activity change, negative = inhibition is -74% (active).
